Here are results for 86 molecules from PubChem BioAssay AID651813 (National Center for Advancing Translational Sciences (NCATS), 2012).

About 1,100 (52%) of roughly 2,100 compounds were called active. About 27% were inconclusive and are not listed. Calls follow the shape of the dose curve; as a rule, active = well fitted inhibition curve with a large enough effect; inconclusive = small, poorly fitted or top-dose-only effect; inactive = no such curve, though single readings can be large or run the other way. The set was probably picked from earlier hits. This is one part of the list.
Potency is read from the fitted curve at half-maximal effect.

DNA dC->dU-editing enzyme APOBEC-3G (Homo sapiens), sequence (Q9HC16 whole entry, looked up): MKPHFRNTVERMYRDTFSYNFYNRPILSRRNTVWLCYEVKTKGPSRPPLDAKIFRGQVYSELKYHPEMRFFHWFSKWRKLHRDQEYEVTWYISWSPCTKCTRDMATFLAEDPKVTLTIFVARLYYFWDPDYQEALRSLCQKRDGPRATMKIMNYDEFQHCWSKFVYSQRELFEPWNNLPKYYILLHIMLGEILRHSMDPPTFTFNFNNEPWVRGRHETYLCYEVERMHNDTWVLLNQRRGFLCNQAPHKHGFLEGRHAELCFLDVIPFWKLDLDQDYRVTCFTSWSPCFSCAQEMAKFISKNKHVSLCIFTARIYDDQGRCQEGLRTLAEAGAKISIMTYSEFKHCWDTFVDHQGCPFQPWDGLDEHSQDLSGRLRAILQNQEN

The test addresses DNA dC->dU-editing enzyme APOBEC-3G (Homo sapiens) (UniProt Q9HC16). The test is described as follows: qHTS for inhibitors of Vif-A3G interactions: Cherry picks counterscreen.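 Also: hits raise yellow fluorescence by blocking Vif-driven A3G-eYFP degradation; nearly all actives have a fitted effect of over 70% in size.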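 As to max response: max response given as percent of control signal.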 The note with it: HeLa A3G-eYFP + Vif (tagged APOBEC3G with the HIV-1 protein that degrades it), eYFP fluorescence, 24 h. An outline of the steps:
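Readout is eYFP fluorescence (488 nm excitation, 500-530 nm emission) measured on Acumen Explorer after 24 h compound exposure, several concentrations, at 37 deg C. Cells: HeLa stably co-expressing Vif and C-terminally eYFP-tagged A3G; MG132 positive control.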
On the technique in general: qHTS replaces the single test concentration by a dilution series.
As for `CCOc1cccc(-n2nnnc2-c2ccc(OC)cc2)c1`, the Potency is 4.98 µM (active). The same measure, in the same setting: to `O=C1C=CC(O)(c2cc(=O)c3c(O)cc(O)cc3o2)C=C1` belongs 7.9 µM (active). Turning to `CNC(=S)N/N=C(\C)c1ccc(Cl)s1`, the max response is 0.869% (inactive). For the molecule `C/C(=N\NC(N)=S)C12CC3CC(CC(C3)C1)C2`, the max response is 27.9% (inactive). In the case of `CCN(CC)C(=O)CSC(Nc1cccc(F)c1)=C(C#N)C#N`, the Potency was 13 µM (active). Turning to `N#C/C(=C/c1ccc(N2CCOCC2)o1)C(=O)NC1CCCCC1`, the Potency was 16.4 µM (active). On to `COc1ccc2c(Cl)c(C(=O)N/N=C3\CCCC(=O)C3)sc2c1`, for which the Potency is 12.5 µM (active). Still for that read-out and setting: to `O=c1[nH]c2ccccc2nc1/C=C(\O)c1cccs1` belongs 4.61 µM (active).

Take `Cc1ccc2nc(/C(C#N)=C\c3ccc([N+](=O)[O-])o3)[nH]c2c1`: the Potency was 18.4 µM (active). On the same count and under the same terms, under `COc1ccc(OC)c(-c2cc(-c3cccnc3)nc(N)c2C#N)c1` stands 5.59 µM (active). Same read-out and setting: under `COC(=O)Cn1c(C)c(/C=C/c2cc[n+](C)cc2)c2ccccc21` stands 9.2 µM (active); under `CC1CCCCC1NC(=O)/C(C#N)=C/C=C/c1ccccc1[N+](=O)[O-]` (stereo unspecified), 14 µM (active).

For `C/C(=N\Nc1nc(C)cc(-c2ccccc2)n1)c1ccc(F)cc1`, the max response is -5.07% (inactive). As for `CCOC(=O)N1CCN(c2c(NCc3ccc(F)cc3)c(=O)c2=O)CC1`, the Potency was 14 µM (active).

With `Cc1cc(C)cc(NC2=NC3(CCCCC3)N=C(N)N2)c1`, the Potency was 19.8 µM (active). With `COC(=O)C1=COC(C)C2CN3CCc4c([nH]c5cc(OC)c(OC)cc45)C3CC12` (stereo unspecified), the max response is -25.2% (inactive). `COc1ccc(NC(=O)C2(C)Cc3c(-c4cccc(NC(C)=O)c4)ccnc3O2)cn1` (stereo unspecified): the Potency was 1.98 µM (active). On to `CC(=O)c1cccc(NC(=O)C2CCCN(S(=O)(=O)c3cccc4nonc34)C2)c1` (stereo unspecified), for which the max response is 11.2% (inactive). For `O=c1oc2c3c4c(cc2c(C(F)(F)F)c1CCN1CCOCC1)CCCN4CCC3`, the Potency is 2.31 µM (active). For the molecule `COc1cc(/C=C2\C(=N)N3N=C(S(C)(=O)=O)SC3=NC2=O)ccc1OC(=O)c1ccco1`, the max response was 53.1% (inactive).

As for `O=C(NC(=S)Nc1ccc(-c2ccccc2)cc1)c1ccccc1`, the max response was 2.13% (inactive).

In the case of `N#Cc1c(C(F)(F)F)cc(-c2ccccc2)nc1SCc1nc(N)nc(N2CCOCC2)n1`, the Potency is 2.91 µM (active). For the molecule `Cc1cccc2cc3c(N)c(C(=O)N4CCOCC4)sc3nc12`, the Potency was 8.2 µM (active). Still for that read-out and setting: to `C[C@]12CCC[C@H](O1)c1c(cc3c(c1O)C(=O)c1c(O)cc(O)cc1C3=O)O2` belongs 16.4 µM (active). As to `CO/N=C\CC(=O)Nc1ccc(Oc2ccccc2)cc1`, the Potency was 1.98 µM (active). Same read-out and setting: to `Cc1noc(C)c1COc1ccc(C(=O)NNC(=O)c2ccccc2F)cc1` belongs 8.86 µM (active); to `CN(C)c1ccc(/C=C(/C#N)C(=O)Nc2nc3c(s2)CCN(Cc2ccccc2)C3)cc1`, 0.444 µM (active). With `O=S(=O)(Nc1nc2ccccc2nc1OCC(F)(F)F)c1cccs1`, the max response is -0.0016% (inactive).

Turning to `Cc1sc2ncn(CC(=O)NCc3ccccc3)c(=O)c2c1C`, the max response is -26.2% (inactive).

On to `COc1ccc(C(=O)NC(=S)NCc2cccnc2)cc1Cl`, for which the max response is -0.724% (inactive). `N#C/C(=C/c1ccc(N2CCCCC2)o1)c1cccc(F)c1`: the Potency was 5.17 µM (active). On to `CC[n+]1ccc(/C=C/c2c[nH]c3ccccc23)cc1`, for which the Potency was 9.2 µM (active).

On to `Cc1ccc(-c2cc(C(=O)N/N=C/c3c[nH]c4ccccc34)[nH]n2)cc1`, for which the Potency was 4.98 µM (active). Still for that read-out and setting: to `CCOc1ccc(NC(=O)/C(C#N)=C/c2ccc(N3CCCC3)c(C)c2)cc1` belongs 2.06 µM (active); to `CCOC(=O)c1sc2cc([N+](=O)[O-])cc(SCC(C)C)c2c1N`, 2.31 µM (active); to `Cc1cc(C)n(-c2nnc3n2N=C(c2c[nH]c4ccccc24)CS3)n1`, 6.27 µM (active). For the molecule `C=CCN1C(=O)/C(=C/c2ccc(O)c(OC)c2)S/C1=N/c1nccs1`, the Potency is 4.61 µM (active).

With `CSc1ccccc1NC(=O)COC(=O)/C=C/c1ccco1`, the max response is -23.9% (inactive). The same measure, in the same setting: under `c1cncc(-c2nc(NCc3cccs3)c3ccccc3n2)c1` stands -5.92% (inactive). In the case of `O=C1NC(=Nc2ccccc2Cl)S/C1=C\c1cc([N+](=O)[O-])ccc1O`, the max response is -33% (inactive). Regarding `COc1cc(Cl)c(C)cc1NC(=O)CN1CCN(C(=O)C2CC2)CC1`, the max response was -28.2% (inactive).

On to `Cc1c(NC(=O)c2csc3c2CCCC3)c(=O)n(-c2ccccc2)n1C`, for which the max response was -8.09% (inactive). Consider `COc1ccc(C(=O)c2sc3nc4c(c(C(F)(F)F)c3c2N)CN(C(C)=O)CC4)cc1OC`, for which the Potency was 18.4 µM (active). As to `COc1cc(C2c3cc4c(cc3C(OC3OC5COC(c6cccs6)OC5C(O)C3O)C3COC(=O)C23)OCO4)cc(OC)c1O` (stereo unspecified), the max response is -84.8% (inactive). On the same count and under the same terms, under `COC(=O)c1cc(NC(=O)c2ccccc2)c(=O)oc1/C=C/Nc1ccc(Oc2ccccc2)cc1` stands 11.8% (inactive).

Regarding `O=c1c(Cl)c2oc3ccccc3nc-2c2ccccc12`, the Potency is 10.3 µM (active). On the same count and under the same terms, to `N#C/C(=C\c1ccc(N2CCOCC2)o1)c1ccccc1` belongs 14 µM (active); to `CN(C)c1ccc(/C=C/c2cc(/C=C/c3ccc(N(C)C)cc3)c3ccccc3n2)cc1`, 3.66 µM (active). `CCSc1ncc(Cl)c(C(=O)N2CCN(c3ccccc3OC)CC2)n1`: the Potency is 4.61 µM (active). With `COc1cc(C(=O)NCC(=O)N2CCN(S(=O)(=O)c3cc(C)ccc3C)CC2)cc(OC)c1OC`, the Potency was 9.94 µM (active). As for `COc1ccc2nc(NC(=O)Nc3ccccc3OC)sc2c1`, the Potency is 4.44 µM (active). In the case of `CCOc1cc(-c2nnc(SCC(=O)NCc3ccccc3)nc2-c2ccc(OC)c(OCC)c2)ccc1OC`, the Potency is 2.31 µM (active).

For `CCCC(=O)NC(c1ccc(OC)cc1)c1ccc2cccnc2c1O` (stereo unspecified), the max response was -9.5% (inactive).

For the molecule `COc1cc(C(=O)N/N=C/C2CC=CCC2)cc(OC)c1OC` (stereo unspecified), the max response was -11.5% (inactive). With `Cc1sc(NC(=O)c2sc3nc4c(C)cccc4cc3c2N)c(C#N)c1C`, the Potency is 17.7 µM (active). The same measure, in the same setting: to `CN(C)c1ccc(/C=C/c2ccnc3ccc(Br)cc23)cc1` belongs 2.06 µM (active); to `Fc1ccccc1Nc1nc2ccccc2n2nnnc12`, 20.6 µM (active). For the molecule `COc1ccc(-c2nc3cnccn3c2NC2CCCCC2)cc1-c1cccc(Cl)c1`, the max response is -10.6% (inactive). The same measure, in the same setting: under `O=C(/C=C/c1cccs1)NCc1ccc2c(c1)OCO2` stands -24.4% (inactive). Regarding `COc1ccc(CN2C(=O)C(C)Nc3ncnc(N4CCc5ccccc5C4)c32)cc1` (stereo unspecified), the Potency was 3.53 µM (active). `C/C(=N\NC(=O)c1cc(C)nc2ccccc12)c1ccncc1`: the max response was -20.6% (inactive). On to `O=C(Nc1ccccc1-c1nc2ccccc2[nH]1)c1ccc(N2C(=O)CCC2=O)cc1`, for which the Potency was 18.4 µM (active). On to `CN(C)c1ccc(/C=C/c2ccnc3ccc(N)cc23)cc1`, for which the Potency was 18.4 µM (active). Same read-out and setting: to `C=CCN1C=CC(=C/C=C(/C#N)C(=O)OCC)C=C1` belongs 3.66 µM (active); to `CCN(CC)c1nc2ccccc2nc1C(C#N)C(=O)NCCc1ccccc1` (stereo unspecified), 13 µM (active); to `O=C(COc1ccc(C(=O)c2ccccc2)cc1)NCc1ccc(F)cc1`, 2.5 µM (active).

Take `Cc1c(C(=O)Nc2ccc(C(C)C)cc2)sc2nc3n(c(=O)c12)CCC3`: the max response is 6.74% (inactive). As to `COc1cc2cc(-c3ccc(OC)c(OC)c3C)nc(N)c2cc1OC`, the Potency is 2.8 µM (active). As to `N#CC1=C2SCC(O)(c3ccccc3)N2C(=O)CC1c1ccccc1` (stereo unspecified), the Potency is 5.59 µM (active).

Consider `CCOC(=O)c1ccc(NC(=O)CSc2nc(-c3ccc(F)cc3)cc(C(F)(F)F)c2C#N)cc1`, for which the Potency was 9.2 µM (active). Still for that read-out and setting: under `Cc1cnc(NC(=O)CC(C)c2ccccc2)s1` (stereo unspecified) stands 5.59 µM (active). As to `COC1=C/C(=C/c2c(N)n3nc(-c4ccc(C)cc4)sc3nc2=O)C=CC1=O`, the Potency is 20.6 µM (active). With `C=CCNC(=S)N/N=C(\C)c1ccc(OC)cc1`, the max response was -1.31% (inactive). On the same count and under the same terms, under `O=C1c2cccc3c(N4CCCCC4)ccc(c23)C(=O)N1c1ccc(O)cc1` stands 54.2% (inactive). `Cc1ccccc1OCCc1c(C)[nH]c(=S)[nH]c1=O`: the Potency was 2.5 µM (active). Consider `CC(C)NC(=S)N/N=C1\CCCCc2ccccc21`, for which the max response was -0.219% (inactive). For the molecule `COc1cc(/C=C(\C#N)c2nc3ccccc3[nH]2)ccc1O`, the Potency is 2.31 µM (active). Still for that read-out and setting: under `Cc1ccc2nc3sc(C(=O)N4CCCc5ccccc54)c(N)c3cc2c1` stands 7.9 µM (active). Take `N#C/C(=C\c1cccc(O)c1)c1nc2ccccc2o1`: the Potency is 7.04 µM (active). Same read-out and setting: to `c1ccc(-c2cnn3c(-c4ccccc4)c(-c4ccccc4)nc3n2)cc1` belongs 2.59 µM (active). Turning to `COc1ccc(NC(=S)NN(C)C(=S)Nc2ccc(OC)cc2)cc1`, the Potency was 6.27 µM (active). For `Cc1ccc(NC(=O)c2ccc(NCc3ccco3)c([N+](=O)[O-])c2)cc1Cl`, the Potency was 14.6 µM (active).

As for `CCCCOc1nc2ccccc2nc1NS(=O)(=O)c1ccc(F)cc1`, the max response was -6.51% (inactive).

With `O=C1c2ccccc2-c2onc3c(N4CCN(C5CCCCC5)CC4)cc(NCCO)c1c23`, the Potency is 2.59 µM (active).

Turning to `Cc1cc(/C=C/c2ccnc3ccccc23)ccc1N(C)C`, the Potency was 14.6 µM (active). As to `O=[N+]([O-])c1ccccc1SNc1ccccc1`, the max response was -7.81% (inactive).
